# Measured values reported in PubChem BioAssay AID1347120 (National Center for Advancing Translational Sciences (NCATS), 2019).
# Hit rate of the full screen: of about 390,000 compounds, about 930 (0.24%) were called active. About 5% were inconclusive and are not listed. What follows is part of a selection rich in actives, with near analogues and random picks from the rest. Values without a mark were called inactive. Calls follow the shape of the dose curve; as a rule, active = well fitted activation curve with a large enough effect; inconclusive = small, poorly fitted or top-dose-only effect; inactive = no such curve, though single readings can be large or run the other way.
# Assay: qHTS for Suppressors of FUS Proteinopathy: Primary screen using FUS-linked yeast assay; also: nearly all actives have a fitted effect of over 55% in size;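 as to growth rescue (activation): plate controls were DMSO vehicle for no effect and reference control for full effect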
# Details: S. cerevisiae FUS-expressing, OD600, 24 h; Potency: growth rescue; series mostly up to 76.6 µM; growth rescue (activation): at the top concentration
# Description: Several widespread neurodegenerative diseases, including Alzheimer disease, Huntington disease, Frontotemporal Lobar Degeneration (FTLD) and Amyotrophic Lateral Sclerosis (ALS), share a common pathological feature, namely accumulation of specific protein aggregates in diseased tissue. These diseases which is associated with protein misfolding (proteinopathies) have become increasingly problematic as the population ages and life expectancies are extended. Most proteinopathies are currently incurable, a situation confounded by the fact that the basis of neurodegeneration is generally poorly understood. There exists urgent and significant need to find therapeutics that can inhibit the toxicity associated with protein aggregation. A novel approach to understand the underlying mechanisms of neurodegenerative diseases has recently emerged in which the disease conditions are modeled in the yeast (Saccharomyces cerevisiae), a tractable eukaryotic organism with conserved protein quality control mechanisms. Yeast offers quick and reliable genetic manipulations and can be easily tailored to high-throughput screening (HTS).
# For this project, a yeast model of the FUS proteinopathies (a spectrum of neurodegenerative diseases that include ALS and a subtype of FTLD) was generated and employed. The cytoplasmic accumulation of the DNA/RNA-binding protein FUS (also known as TLS) is causative to both familial and sporadic forms of ALS and FTLD. This yeast model recapitulates neuronal pathology by showing severe cytotoxicity associated with cytoplasmic accumulation of FUS aggregates and a specific interaction between FUS and TDP-43, another ALS-associated protein. […] Specifically, the cellular accumulation of misfolded FUS that disrupts RNA homeostasis in both yeast and higher eukaryotes. This model was validated to be suitable for quantitative HTS (qHTS) use for finding genetic or chemical factors that restore growth. […] Identified compounds that inhibits FUS-yeast toxicity is flagged, re-acquired, and validated for further investigation and optimization.
# NIH Chemical Genomics Center [NCGC]
# NIH Molecular Libraries Probe Production Centers Network [MLPCN]
# Assay Submitter (PI): Frank Shewmaker PhD, Uniformed Services University of the Health Sciences
# Compound CP55940 was used as the positive control. Column 1 was treated with CP55940 titration from 92uM (final concentration, 1:2 dilution), while Column 2 was treated with top dose 92uM. Columns 3 and 4 were treated with DMSO only as negative control to assess background and noise signal.
# Four hundred fifty microliter of cultured yeast (in 20mL rich medium) provided by Dr. Shewmaker lab was incubated at 30C at 99% humidity for 3hr. The culture was then spun down at 4000rpm for 5min and the cell pellet was resuspended in 2mL of Sdmin Media + ALU(330) + 2.5% Raffinose. One hundred microliter of the suspension was added to 900uL of water and OD of the solution was obtained. Twenty mL of responding medium (provided by Shewmaker lab) + 2.5% raffinose was added to ensure cell density of 0.1; the solution was incubated overnight. Working cell solution (FUS-yeast in Sdmi + Sdmi + 1X ALU + 2% galactose media) was prepared (final OD at 0.005) and 3uL was dispensed in a 1536-well Aurora high based clear bottom assay plates. Controls and library compounds (at various final concentrations from 40uM to 0.32uM) were added using a 1536-well pin array using the Kalypsys pin-tool. The plates were then incubated for 24hrs in a cell-culture incubator (30C; 99% humidity). Absorbance at 600nm was then read using the PerkinElmer ViewLux plate reader.
# Potency is read from the fitted curve at half-maximal effect.
Structure (SMILES),growth rescue (activation) [%],Potency
O=C(Nc1nc2c(s1)CCCC2)c1ccccc1F,15.6,–
CC(C)Cn1c(CN(Cc2ccccc2)Cc2ccccc2)nc2c1c(=O)n(C)c(=O)n2C,–,31.6 µM (active)
CCOc1ccc(N=Cc2c(O)n(-c3cccc(C)n3)c(=O)c3ccccc23)cc1,–,8.91 µM (active)
CCCN1CCN(CCCNC(=O)c2cnn(-c3ccc(C)cc3)c2-n2cccc2)CC1,6.69,–
Cc1ccc(NC(=O)C(c2ccccc2)N2CCN(C(=O)c3ccco3)CC2)cc1 (stereo unspecified),31.1,–
Cc1c(NC(=O)Cc2ccccc2)cccc1-c1nc2cccnc2s1,24,–
CSc1ncc(Cl)c(C(=O)Nc2ccc(S(=O)(=O)N3CCCC(C)C3)cc2)n1 (stereo unspecified),2.88,–
CCOc1cc(C2C(C(=O)c3ccco3)=C(O)C(=O)N2Cc2ccccc2)ccc1O (stereo unspecified),11,–
Cc1ccc(Cl)cc1NC(=O)CCC(=O)N1CC(C)Sc2ccccc21 (stereo unspecified),43.6,–
COc1cccc(OCCn2c(-c3ccc(Br)cc3)nc3ccccc3c2=O)c1,-5.51,–
CCCn1c(C)cc(/C=C(\C#N)C(=O)OCC(=O)Nc2cc(OC)c(OC)c(OC)c2)c1C,23.6,–
CN(C)S(=O)(=O)c1cccc(NC(=O)COc2ccc3ccccc3c2)c1,–,22.4 µM (active)
CCN(CCCNC(=O)c1cc2c(=O)n(CC)c3ccccc3c2s1)Cc1ccccc1,6.37,–
Cc1c(C(=O)N2CCCC2)oc2c1-c1nn(CC(=O)NCc3ccc(OC(C)C)cc3)cc1CC2,31.1,–
C#CCOCCOCCOCCNc1nc(N2CCN(C(=O)C([C@@H](C)O)n3cc([C@@H](N)CCCCN)nn3)CC2)nc(N2CCN(C(=O)[C@H](CCCCN)n3cc(CN)nn3)CC2)n1 (stereo partly specified),1.02,–
Cc1ccc(-c2csc(C(C#N)=C(O)CN3CCN(C(=O)c4ccco4)CC3)n2)cc1,–,28.2 µM (active)
COC(=O)CN1C(=O)CSc2ccc(S(=O)(=O)Nc3cc(C)ccc3C)cc21,23,–
Cc1ccc2[nH]c(=O)c(CN(CC3COCCO3)C(=O)Nc3ccccc3C)cc2c1 (stereo unspecified),-6.95,–
CCOC(=O)C1=C(c2ccccc2)Nc2ncnn2C1c1ccc(Cl)cc1 (stereo unspecified),-5.79,–
Cc1cc(N2C(=O)C(=O)/C(=C(/O)c3ccccc3)C2c2cccc(Br)c2)no1 (stereo unspecified),30.8,–
CCO/C=C1\C(=O)N(c2ccc(OCC)cc2)C(=O)c2ccccc21,-7.53,–

Structure (SMILES),growth rescue (activation) [%],Potency
Cc1ccc(NC(=O)CSc2nc3ccccc3c3nc(CCn4cncc4C)nn23)cc1F,20.8,–
Cc1ccc(NC(=O)C2CCN(S(=O)(=O)c3cc(-c4noc(C)n4)ccc3C)CC2)c(C)c1,13.4,–
C#CCOCCOCCOCCNc1nc(N2CCN(C(=O)CCCCCCCCCCNC(=O)[C@H]([C@@H](C)CC)n3cc(CCCCN=C(N)N)nn3)CC2)nc(N2CCN(C(=O)CCCCCCCCCCNC(=O)[C@H](CO)n3cc(CCCSC)nn3)CC2)n1,–,3.16 µM (active)
CCC(C(=O)Nc1cccc(-c2nc3cccnc3s2)c1C)c1ccccc1 (stereo unspecified),-6.93,–
COc1ccc(S(=O)(=O)Nc2cccc3c2O[C@H](CN(C)S(=O)(=O)c2ccc(OC)cc2)[C@@H](C)CN([C@H](C)CO)C3=O)cc1,44.3,–
CCN(c1ccc2c(c1)OCO2)S(=O)(=O)c1cc(Br)cc2c1N(C(=O)C1CC1)CC2,–,17.8 µM (active)
NS(=O)(=O)c1ccc(CCNC(=O)CCCCCn2c(=O)[nH]c3ccccc3c2=O)cc1,8.38,–
Cc1ccc(NC(=O)CSc2nc3c([nH]c4ccccc43)c(=O)n2-c2ccccc2)c(C)c1,13.6,–
COC(=O)[C@]12C[C@H](CC(=O)N3CCOCC3)C(=O)N(Cc3ccc(Cl)cc3Cl)C1=C[C@H](COCc1ccccc1)O[C@@H]2C,10.6,–
CCOC(=O)C1=C(C)Nc2sc(C(=O)c3ccc(Br)cc3)c(N)c2C1c1ccc(C(=O)OC)cc1 (stereo unspecified),–,31.6 µM (active)
Cc1ccc(NC(=O)c2cc(S(=O)(=O)NCCC3=CCCCC3)ccc2F)cc1C,15.8,–
CCCn1c(C)cc(/C=C(\C#N)C(=O)OCC(=O)N(C)c2c(N)n(Cc3ccccc3)c(=O)[nH]c2=O)c1C,–,25.1 µM (active)
COC(=O)[C@]12C[C@H](CC(=O)NCc3cccc4ccccc34)C(=O)N(CCc3ccc(OC)c(OC)c3)C1=C[C@H](C1CCCC1)O[C@@H]2C,–,12.6 µM (active)
CCc1cc2c(cc3c(=O)n(CC(=O)NCCc4ccc(OC)c(OC)c4)ncn32)s1,0.833,–
CCN1CCN(CCCNC(=O)c2ccc3c(c2)sc2nc(-c4ccc(OC)cc4)cn23)CC1,17.2,–
CN(Cc1ccccc1)C(=O)CCS(=O)(=O)c1cc(Br)cc2c1N(C(=O)C1CC1)CC2,43.2,–
CC1CCC(N2CC(=O)N(CCC3=CCCCC3)C(c3ccc(F)cc3)C2=O)CC1 (stereo unspecified),20.9,–
Cc1cccc(CSc2nc3ccncc3n2CC(=O)N(C)C2CCCCC2)c1,11.2,–
Cc1ccc(NC(=O)c2nc(S(=O)(=O)Cc3cccc(C)c3)ncc2Cl)cc1,-17.7,–
O=C(CSc1nccn1-c1ccc(F)cc1)Nc1cccc2ccccc12,12.2,–
CCCCOc1ccc(C(=O)N2CC(=O)Nc3ccc(Br)cc3C2c2ccc(F)cc2)cc1 (stereo unspecified),41.7,–

Structure (SMILES),growth rescue (activation) [%],Potency
CON(C)S(=O)(=O)c1ccc2c(c1)NC(=O)C1CCCN21 (stereo unspecified),–,28.2 µM (active)
COc1cccc(CNC(=O)c2ccc3c(c2)sc2nc(-c4cccc(OC)c4)cn23)c1,11.4,–
COc1ccc(CCNC(=O)c2nn(C)c3c2CSc2ccccc2-3)cc1OC,12.3,–
COc1cc(NC(=O)C2=CC(c3ccc(C)cc3)=NS(=O)(=O)N2C)cc(OC)c1OC,-8.13,–
Cc1cccc(CCNC(=O)c2ccc3c(c2)nc2n3CCC(C)C2)c1 (stereo unspecified),-6.88,–
Cc1ccc(CN2C(=O)SC(Nc3ccccc3)C2=O)cc1 (stereo unspecified),-7.07,–
CC(C)S(=O)(=O)c1oc(-c2ccc(F)cc2)nc1S(=O)(=O)c1ccc(F)cc1,-15.6,–
CCc1ccc(CN(Cc2ccco2)C(=O)COc2ccc(Cl)c(C)c2)cc1,30.5,–
Cc1ccc(Cl)cc1-n1ncc2c(N3CCC(C(N)=O)CC3)ncnc21,-6.61,–
O=C(COc1ccccc1Cl)Nc1ccc2nc(SCC(=O)N3CCCC3)sc2c1,12.6,–
CCN(C(=O)COC(=O)CCOc1cccc(C)c1)c1c(N)n(Cc2ccccc2)c(=O)[nH]c1=O,8.57,–
CCOc1ccc(C(=O)Nc2ccc3nc4c(c(Nc5ccccc5OC)c3c2)CCCC4)cc1,36.6,–
COc1ccc2c(c1)Cc1sc(NC(=O)c3ccccc3Br)nc1-2,–,28.2 µM (active)
COc1ccc(S(=O)(=O)N(C)C[C@H]2Oc3c(NC(=O)Nc4ccc5c(c4)OCO5)cccc3C(=O)N([C@H](C)CO)C[C@@H]2C)cc1,–,25.1 µM (active)
Cc1ccc(CNC(=O)CCC(=O)N2Cc3ccccc3Oc3ncccc32)cc1,-4.72,–
Cc1oc2ccc(O)c(CN3CCCCC3)c2c1C(=O)Nc1cccc(C(F)(F)F)c1,24.9,–
CC(C)CCn1c(CN(C)Cc2ccccc2)nc2c1c(=O)n(C)c(=O)n2C,-1.47,–
COc1ccc(Cc2nc3ccc(C(=O)NCc4ccccc4C)cc3o2)cc1,6.51,–
CC(C)(C)OC(=O)C[C@@H]1C/C=C\C[C@@H](CC(=O)N(CCO)Cc2ccccc2)C(=O)N[C@H](Cc2ccccc2)COC1=O,42.3,–
Cc1ccc(Nc2cc(=O)n(C3CCCCC3)c(=O)[nH]2)cc1C,2.44,–
CCN1C(=O)[C@H]2[C@@H](c3ccc(SC4CCCCC4)c(OC)c3)N[C@@](Cc3ccccc3)(C(=O)OC)[C@H]2C1=O,26.7,–

Structure (SMILES),growth rescue (activation) [%],Potency
COc1cccc(-n2c(=O)c3c(C)c(C(=O)N(C)C)sc3n(Cc3cccc(C)c3)c2=O)c1,17.2,–
COCCNC(=O)c1cc(-c2cccc(Cl)c2)on1,-21.7,–
O=C1N[C@@H](c2ccccc2)COC(=O)[C@H](Cc2ccc(F)cc2)C/C=C\C[C@@H]1CC(=O)N(CCO)Cc1ccccc1,–,22.4 µM (active)
Cc1cc(N2C(=O)C(=O)/C(=C(/O)c3ccc(Cl)cc3)C2c2cccc(Br)c2)no1 (stereo unspecified),18.5,–
CCOC(=O)C1=C(C)NC2=C(C(=O)CC(C)(C)C2)C1c1ccsc1 (stereo unspecified),13.7,–
COc1ccc(CNC(=O)CC2Oc3ccc(C)cc3NC2=O)cc1 (stereo unspecified),18.9,–
CCOc1ccccc1N(CC)C(=O)Nc1cn(C)c(=O)c2ccccc12,13.2,–
O=C(CCS(=O)(=O)c1cc(Br)cc2c1N(C(=O)C1CC1)CC2)Nc1ccc(Br)cc1F,-0.121,–
COc1ccc(-c2cn3c(n2)sc2cc(C(=O)Nc4ccccc4F)ccc23)cc1,19.4,–
CCCCCN(C(=O)CCC(=O)OCC(=O)NCc1ccc(OC)cc1)c1c(N)n(CCCC)c(=O)[nH]c1=O,40.8,–
CCOc1ccc(NC(=O)c2c(NC(=O)Cc3ccccc3)sc3c2CCCCC3)cc1,18.3,–
Cc1ccccc1C(=O)Nc1nnc(S(=O)(=O)N(C)c2ccc(Cl)cc2)s1,-9.93,–
CC(C)(C)OC(=O)C[C@@H]1C/C=C\C[C@@H](CC(=O)N[C@H](CO)Cc2ccccc2)C(=O)NCCOC1=O,13.5,–
O=C(Nc1ccccc1F)C(c1ccccc1)N1Cc2ccccc2C1=O (stereo unspecified),4.93,–
CCOc1ccc(-c2cc3c(=O)n(CC(=O)NCc4ccc(OC)cc4)ccn3n2)cc1,-11.9,–
CC1CCc2sc(C(=O)N/N=C/C3CCCCC3)cc2C1 (stereo unspecified),27.8,–
COC(=O)c1ccc(NC(=O)CCc2c(C)nn(-c3ccc(N4CCCC4)nn3)c2C)cc1,14.5,–
Cc1ccc(Nc2ccc3cc(S(=O)(=O)N4CCCCC4)ccc3n2)cc1F,-5.75,–
